Screening data as filed in PubChem.
Peg3 promoter = reduces Peg3 promoter-driven luciferase expression in HeLa | HeLa PEG-Prom luciferase reporter, luminescence, overnight | inhibition, % at 20 µM | 360,000 compounds, 1.7% hits;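 active means inhibition of at least 50% at 20 µM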
TROY NFkB inh = TROY signaling inhibition; Q293 LMP1-TROYcd NF-kB luciferase reporter, 4 h; inhibition, % at 10 µM; 360,000 compounds, 0.98% hits; AID 1347056;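 active means compounds whose plate-normalised and pattern-corrected inhibition of the luciferase reporter signal at the single screening dose is 50% or more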
LMP1 NFkB inh = reduces LMP1-driven NF-kappaB luciferase signal; LMP1-induced NF-kappaB luciferase reporter cells, luminescence; 350,000 compounds, 0.69% hits; inhibition, % at 12.5 µM; AID 504558; in the data active means inhibition above about 41%; inconclusive means no clear call, values can overlap the other calls
TWEAK-Fn14 inh = TWEAK-Fn14 signaling inhibition; TWEAK-stimulated Fn14 reporter cells, luciferase luminescence, 8 h; inhibition, % at 10 µM; 360,000 compounds, 2% hits; AID 1159606; in the data active means inhibition above about 50%
Shn3 3UTR inh = inhibitors of Schnurri-3 3'UTR reporter in osteoblasts | Clone20 osteoblast Shn3 3'UTR firefly luciferase, 24 h | inhibition, % at 12.5 µM | 360,000 compounds, 0.52% hits | AID 588674;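 active means mean inhibition of at least 75% with every replicate also reaching 75%; inconclusive means mean inhibition at least 75% but some replicate below; inactive means mean inhibition below 75%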
TRPM1 prom inh = reduces MITF-dependent TRPM1 promoter luciferase signal | inhibition, % at 12.5 µM | 330,000 compounds, 0.83% hits | SK-MEL-5 TRPM1 promoter luciferase, 24 h;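 active means mean inhibition across replicates of 60% or more, whatever share of single replicates reaches that level; inconclusive means some that reach 60%, reason not given; inactive means mean inhibition across replicates below 60%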
A number is an active result; i = inactive; ? = inconclusive; nt = no result shown; ! = not active in a repeat. Shown are actives, neighbours in structure and some others; about 4.1% of the full set was active somewhere.

SMILES | Peg3 promoter | TROY NFkB inh | LMP1 NFkB inh | TWEAK-Fn14 inh | Shn3 3UTR inh | TRPM1 prom inh
COc1ccc2oc(C(=O)Nc3ccc(S(=O)(=O)N(C)C4CCN(C)CC4)cc3)c(C)c2c1 | 75 | i | i | i | i | 85
COc1ccccc1C1CC(c2cccs2)=Nc2ccccc2S1 (centres undefined) | i | i | i | i | i | i
COC(=O)c1ccccc1NC1=C/C(=N\S(=O)(=O)c2cccs2)c2ccccc2C1=O | 86 | 51! | 86! | 99 | 94! | 78
O=C(Cn1ncc(Cl)c(Cl)c1=O)N1CCOCC1 | 97 | i | i | 81 | i | 98
COc1ccccc1CNc1ccc2c(c1)CCC2 | i | i | i | 65.5 | i | i
O=C(Nc1cc(Oc2ccc(Cl)cc2)cc([N+](=O)[O-])c1)c1ccco1 | i | 57.0 | i | 56.8 | i | i
CCc1nn(C(C)C(=O)N(C)Cc2ccccc2)c(=O)c2cc3occc3n12 (centres undefined) | i | i | i | i | i | i
Cc1ccc(/C=N/Nc2nc(C(C)(C)C)cs2)o1 | i | i | i | i | i | i
CCOC(=O)c1nnc(-c2ccc(C)cc2)nc1Sc1cccc(Cl)c1 | i | i | i | i | i | i
Cc1ccc(Cc2c(-c3ccc(F)cc3)nc3c(C)cc(Br)cn23)cc1 | 55 | i | nt | i | i | nt
CC1=CCC(C(=O)O)C(C(=O)Nc2ccc(-c3nc4ccc(C)cc4s3)cc2)C1 (centres undefined) | i | i | i | i | i | i
Cc1cc(C(=O)COC(=O)C2COc3ccccc3O2)c(C)n1CC1CCCO1 (centres undefined) | i | i | i | i | i | i
COc1ccc(-c2nc3ccc([N+](=O)[O-])cc3[nH]2)cc1 | i | i | i | i | i | i
O=[N+]([O-])c1cc(-c2csc(NCCc3nc4cc(Cl)c(N5CCCCC5)cc4n3CCCO)n2)ccc1Cl | i | i | i | i | i | i
CCN(CC)c1ccc2c(Cl)c(Br)c(=O)oc2c1 | 104.5 | i | i | 85.4 | 98.3 | i
CC1=CC(=NOC(=O)/C=C/c2ccccc2)C=C(C)C1=O | i | i | 59 | i | i | i
COc1ccc(-c2csc(NC(=O)c3ccccc3F)n2)cc1 | i | i | i | i | i | i
COc1ccc(C)cc1NC(=O)CN(C)C1CCCCC1 | i | i | i | i | i | i
COc1ccc(OC)c(/C=N/N(CCC#N)C2=NS(=O)(=O)c3ccccc32)c1 | i | i | i | i | i | i
c1ccc(Nc2nc(-c3ccccn3)cs2)cc1 | i | i | i | i | i | i
COc1ccccc1OCc1nnc(SCC(=O)Nc2ccc(N3CCOCC3)cc2)n1C | i | i | i | i | i | i
O=C1c2cc([N+](=O)[O-])ccc2-c2cc(Br)c(N=C(NO)C(F)(F)F)cc21 | 97 | 79 | i | i | i | i
CCSc1nc2ccccc2n1C(=O)/C=C/c1ccc(OC)c(OC)c1 | 103 | i | 82 | 100 | 96 | 76
C=CCSc1nc2ccccc2n1C(=O)/C=C/c1cc(OC)c(OC)c(OC)c1 | 98 | i | 81 | 57 | 97 | 87
CC(O)(c1ccc(F)c(F)c1)c1nc(-c2ccc(Cl)cc2)cs1 (centres undefined) | 76 | i | nt | i | i | nt
SMILES | Peg3 promoter | TROY NFkB inh | LMP1 NFkB inh | TWEAK-Fn14 inh | Shn3 3UTR inh | TRPM1 prom inh
Cc1cc(C(=O)CCl)c(C)n1-c1cccc([N+](=O)[O-])c1 | 105 | i | i | i | i | i
Cc1cc(Cl)ccc1OC(C)C(=O)OCC(=O)c1ccc[nH]1 (centres undefined) | i | i | i | i | i | i
COCCOC(=O)C1=C(C)NC(=O)NC1c1ccc(-c2ccc(F)cc2)o1 (centres undefined) | i | i | i | i | i | i
Cn1cccc1-c1cc(C(=O)N2CCc3c([nH]c4ccccc34)C2c2ccccn2)[nH]n1 (centres undefined) | i | i | 55.4 | i | i | i
COc1ccc(N(C(=O)c2cccnc2)S(=O)(=O)c2ccc3c4c(cccc24)C(=O)N3C)cc1 | i | i | i | 64.2 | i | i
CC(Sc1ccc(Cl)cc1)C(=O)NCC(c1ccco1)N1CCCCC1 (centres undefined) | i | i | i | i | i | i
CCCC[n+]1ccn(-c2nc3c([N+](=O)[O-])cccc3n2C)c1 | i | i | i | i | i | i
CSCCCNC(=S)N(C)CC(=O)Nc1ccc(C)cc1 | i | i | i | i | i | i
O=C(COC(=O)Cn1nnc2ccccc21)NC1CCCC1 | i | i | i | i | i | i
O=C(Nc1cccc(C(=O)NC2CCCCC2)c1)c1ccccc1 | i | i | i | i | i | i
CN(C)/C=N/S(=O)(=O)c1cccn1-c1ncc(C(F)(F)F)cc1Cl | i | i | i | i | i | i
O=[N+]([O-])c1ccc2nc(NN=Cc3ccc(O)cc3)sc2c1 | 72 | 66 | i | 69 | i | i
CCn1c(N)c(C(=O)NCC2CCCO2)sc1=S (centres undefined) | i | nt | i | 85 | i | i
COC(CN(C)C(C(=O)NC1CCCCC1)c1ccccc1)OC (centres undefined) | i | i | i | 81 | i | i
Cc1cc(C)nc(Sc2ncnc3c2oc2ccccc23)n1 | i | i | i | 55.5 | i | i
Oc1cc(NCCN2CCOCC2)cc2cccnc12 | i | i | i | i | i | ?
O=C(Nc1nc(-c2ccccc2)c(C(=O)c2ccccc2)s1)c1ccc(S(=O)(=O)N2CCCC2)cc1 | i | i | i | 72 | i | i
O=C(Nc1ccc(Oc2ccc(Cl)cc2)c(Cl)c1)c1cc(I)cc(I)c1O | 82 | 72 | i | 57 | i | i
CCN(CC)S(=O)(=O)c1cc(NC(=O)CSCc2c(C)noc2C)ccc1C | i | i | i | i | i | i
Cc1ccc(C(C(=O)NCc2ccco2)N(C(=O)CNC(=O)c2cccs2)c2c(C)cc(C)cc2C)cc1 (centres undefined) | 58 | i | i | i | i | i
O=C(CCN1CCCCCC1)c1ccccc1 | i | i | i | i | i | i
CCN(Cc1ccc(OC)c(F)c1)C(=O)CCl | i | i | i | i | i | 75
CN(C)Cc1ncccc1Oc1nc2cc(-c3cccc(Cl)c3)sc2c(=O)n1C | i | i | nt | i | i | nt
O=C(NCc1nc2ccccc2[nH]1)C1=C[C@H](c2csc3ccccc23)C[C@H](OCc2ccc(CO)cc2)O1 | i | i | i | 55 | i | i
CCCCN(C)S(=O)(=O)c1cc2c3c(c1)CCC(=O)N3CCC2 | i | i | i | i | i | i
Cc1cc(C(C)(C)C)ccc1Oc1cccc2c1S(=O)(=O)N(C1CCCC1)CC(COCc1ccccc1)O2 (centres undefined) | i | i | i | i | i | i
COc1ccc(C(=O)/C=C/C(=O)N(Cc2ccccc2OC)C(C(=O)NC2CCCCC2)c2ccncc2)c(O)c1 (centres undefined) | i | i | i | i | i | i
CSc1ccc(/C=N/NC(=O)c2ccc(-n3cnnn3)cc2)cc1 | i | i | i | 55.2 | i | i
